Several values for one entry are separate records, joined by “and”; a condition that tells them apart may be missing. Equal values may be shown once. Records with an inconclusive call do not appear. Activity calls are given as the source filed them. Unless noted, the call rests on the fitted dose curve; in most records, active means well fitted curve in either direction with a large enough effect (not every such curve was filed as active); inconclusive means small, poorly fitted or top-dose-only effect, or another doubt; inactive means flat fitted curve, though single readings scatter.
Experiments:
[1] = AP1 Signaling Pathway (AID 357); settings: ME-180 AP-1-bla reporter, EGF-induced, beta-lactamase ratio, 5 h;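 further: ME-180 reporter cells stimulated with EGF at its EC50 level; on the % scale 0 is the no-effect control and ±100 the full control effect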
How it was run: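 First, ME-180 AP-1-bla cells were cultured overnight at 37 °C in low-serum Opti-MEM. Next, titrated compounds with EC50 EGF were incubated 5 hours. Finally, CCF4 was added for 2.5 hours and the 460/530 nm ratio recorded.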

[2] = biological target: Cytochrome P450 1A2 (Homo sapiens) (UniProt P05177); test: p450-cyp1a2 (AID 410; calls by dose curve; further: potency means the concentration at half of the fitted maximal effect;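 on activity change, negative = inhibition: -100% = full effect of reference inhibitor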); settings: recombinant CYP1A2, luciferin-ME demethylation, luminescence; series mostly up to 57 µM
How it was run: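 Human CYP1A2 (20nM) demethylated Luciferin-ME at its Km (100uM) in 100mM KPO4. After 10 min compound preincubation, NADPH regeneration ran the reaction 60 min at room temperature. Luciferin was read by luminescence, normalized to 57 uM furafylline.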

[3] = NFAT Signaling Pathway (AID 444); settings: Jurkat NFAT-bla M1, carbachol, beta-lactamase ratio, 5 h;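 further: carbachol stimulus at about its EC50 of 1 µM final; on the % scale 0 is the no-effect control and ±100 the full control effect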
How it was run: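 Read-out: CCF4 FRET ratio (460 nm/530 nm) after 1 h RT dye loading, used for %activity and AC50 from titration series. Cells: Jurkat NFAT-β-lactamase/M1 line, treated with compound plus 1 uM carbachol for 5 h, 37 °C.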

[4] = Stat Signaling Pathway (AID 446); settings: ME-180 (cervical carcinoma) SIE beta-lactamase reporter, IL-6 stimulated, 5 h;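 further: ME-180 cervical cancer cells given 40 pM IL-6 alongside compound; SIE-controlled beta-lactamase reporter measured as 460/530 nm FRET emission ratio; on the % scale 0 is the no-effect control and ±100 the full control effect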
How it was run: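 IL-6/STAT signaling read in ME-180 cells via an SIE beta-lactamase reporter. Stimulus was 40 pM IL-6 (its AC50) for 5 hrs, so both activation and inhibition register.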

[5] = biological target: Glucocorticoid receptor (Homo sapiens) (UniProt P04150); test: GR-GFP Redistribution (AID 450;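 active means compounds whose dose series gives a full or clear partial fitted curve of increased nuclear translocation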; further: potency means the concentration at half of the fitted maximal effect); settings: U2OS GR-GFP nuclear translocation, laser cytometry, 2 h
[6] = biological target: Glucocorticoid receptor (Homo sapiens) (UniProt P04150); test: GR-EFC Redistribution (AID 451; calls by dose curve; further: potency means the concentration at half of the fitted maximal effect); settings: CHO-K1 GR-EFC translocation, beta-gal luminescence, 2 h
How it was run: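 Translocation of GR-ED fusion to nuclear EA restores b-gal, read by luminescence after 1 h room-temperature detection. Engineered CHO-K1 biosensor cells, 1,000/well, exposed 2 h at 37 C to titrations up to 46 uM final.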

[7] = biological target: Mitogen-activated protein kinase 10 (Mus musculus) (UniProt Q61831); test: JNK3 AlphaScreen Assay (AID 530); settings: JNK3 lysate, c-Jun phosphorylation; series mostly up to 57.1 µM;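 further: kinase came from lysate of stimulated human HepG2 cells; signal reports phosphorylation of biotinylated GST-cJun 1-79 at Ser73 with 10 µM ATP; on the % scale 0 is the no-effect control and ±100 the full control effect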
How it was run: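 Room-temperature AlphaScreen kinase assay; pre-activated HepG2 lysate as JNK3 source, biotin-GST-cJun(1-79) substrate, 10 uM ATP, compound 15 min preincubation.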

[8] = biological target: 3',5'-cyclic-AMP phosphodiesterase 4B (Homo sapiens) (UniProt Q07343); test: qHTS Assay for Inhibitors of PDE-IV (AID 607; active means well fitted activation curve with a large enough effect in the main read-out, with a control signal flat, not every such curve was filed as active; further: % of control where 0% means no effect); settings: HEK293 ACTOne CNG channel cells, membrane potential fluorescence; series mostly up to 22.9 µM
How it was run: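 Live HEK293 cells with a modified cyclic nucleotide-gated (CNG) channel report intracellular cAMP via membrane-potential dye fluorescence (ex 535/em 590 nm). Endogenous PDE-IV was targeted. Compounds were tested at up to 22.9 uM final; RO 20-1724 100 uM served as control.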

[9] = biological target: Guanine nucleotide-binding protein G(i) subunit alpha-1 (Homo sapiens) (UniProt P63096); test: qHTS Assay for Inhibitors of RGS12 GoLoco Motif Activity (Green Fluorophore) (AID 879; active means well fitted curve in the direction sought with a large enough effect; an effect the other way counts as inactive or inconclusive;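 further: 0% = labeled peptide with Gαi1 and full inhibition = labeled peptide alone without protein; negative values mean loss of peptide binding seen as reduced polarization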); settings: Galphai1/FITC-RGS12 GoLoco peptide, fluorescence polarization; series mostly up to 57.1 µM
How it was run: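 Fluorescence polarization assay: 50 nM Gαi1 with 10 nM FITC-labeled RGS12 GoLoco peptide in 10 mM Tris pH 7.5, 150 mM NaCl, 0.1 mM GDP, 0.05% NP40, 10 min at room temperature with compound.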

[10] = biological target: Pyruvate kinase (Leishmania mexicana) (UniProt Q27686); test: qHTS Validation Assay for Inhibitors of Leishmania Mexicana Pyruvate Kinase (AID 945; active means well fitted curve in the direction sought with a large enough effect; an effect the other way counts as inactive or inconclusive;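 further: 0% = DMSO only neutral control wells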); settings: purified L. mexicana pyruvate kinase, enzyme activity, E451W mutant enzyme; series mostly up to 57.5 µM
How it was run: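 The enzyme is a highly purified E451W mutant of LmPYK used at 0.2 nM. It converts 0.5 mM PEP and 0.1 mM ADP over 1 h at room temperature; product ATP is quantified by luciferase luminescence relative to DMSO controls.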

[11] = biological target: Pyruvate kinase PKM (Homo sapiens) (UniProt P14618); test: qHTS Assay for Activators of Human Muscle Pyruvate Kinase (AID 954; active means well fitted curve in the direction sought with a large enough effect, not every such curve was filed as active;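 further: 0% = uninhibited enzyme and -100% = no enzyme or full thiadiazolimine inhibition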); settings: purified human muscle pyruvate kinase, luciferase-coupled luminescence, 1 h; series mostly up to 57.5 µM
How it was run: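 Enzyme was run at intermediate activity so both inhibitors and activators could be detected. ATP formed from ADP and PEP by 0.1 nM human PKM2 during a 1 h room-temperature incubation was quantified by coupled luciferase luminescence.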

[12] = qHTS Assay for Lipid Storage Modulators (AID 1519; calls by dose curve); settings: Drosophila S3 cells, BODIPY lipid droplet/cell ratio, laser cytometry, cells loaded with oleic acid
How it was run: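 Cells seeded at 5,000 per well were treated with compounds over a concentration series and loaded with oleic acid (400 uM, as added). Lipid droplet fluorescence (488 nm excitation, 500-530 nm channel) was read by laser-scanning cytometry and normalized to 20 uM Triacsin C.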

[13] = biological target: Ubiquitin carboxyl-terminal hydrolase 1 (Homo sapiens) (UniProt O94782); test: Inhibitors of USP1/UAF1: Pilot qHTS (AID 504865; active means well fitted curve in the direction sought with a large enough effect; an effect the other way counts as inactive or inconclusive;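 further: rhodamine fluorescence freed from ubiquitin-rhodamine substrate followed over time; top concentration of the series differs between compounds; on the % scale 0 is the no-effect control and ±100 the full control effect; nearly all actives have a fitted effect of over 35% in size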); settings: purified USP1/UAF1, Ub-rhodamine cleavage fluorescence; series mostly up to 54.9 µM
How it was run: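 USP1/UAF1 complex at 1 nM preincubated 15 min at room temperature with compound, then Ub-Rho substrate added at 150 nM final. Fluorescence (480/540 nm) read kinetically in 50 mM HEPES pH 7.8, 0.5 mM EDTA, 1 mM TCEP, 0.1 mg/ml BSA, 0.01% Tween-20.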

[14] = biological target: ATP-dependent 6-phosphofructokinase (Trypanosoma brucei brucei) (UniProt O15648); test: qHTS Assay to Find Inhibitors of T. brucei phosphofructokinase: hit validation (AID 492961; active means well fitted curve in the direction sought with a large enough effect; an effect the other way counts as inactive or inconclusive); settings: T. brucei PFK, ADP-Glo luminescence; series mostly up to 24.3 µM
How it was run: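 Measures ADP output of PFK (1.25 nM) at 0.1 mM ATP, 0.5 mM F6P, pH 8.0 TEA buffer with 5 mM MgCl2. No-enzyme wells define full inhibition; uninhibited enzyme wells define zero.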

[15] = biological target: Luciferin 4-monooxygenase (Photinus pyralis) (UniProt P08659); test: Biochemical firefly luciferase enzyme assay for NPC (AID 624030; active means well fitted curve in the direction sought with a large enough effect; an effect the other way counts as inactive or inconclusive;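 further: purified P. pyralis luciferase at 10 nM with luciferin and ATP substrate; 0% = DMSO and -100% = full luciferase inhibition by PTC124 control; nearly all actives have a fitted effect of over 70% in size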); settings: purified P. pyralis luciferase, luminescence, 5 min; series mostly up to 58.6 µM
How it was run: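 Direct inhibition of firefly luciferase enzyme (10 nM final, 50 mM Tris Acetate) assessed by luminescence within 5 minutes. Percent activity scaled between DMSO and PTC124 positive control, with concentration-effect curves classified by fit quality and response.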

[16] = qHTS profiling for inhibitors of Plasmodium falciparum proliferation (AID 504749; active means well fitted curve in the direction sought with a large enough effect; an effect the other way counts as inactive or inconclusive; further: nearly all actives have a fitted effect of over 60% in size; further: potency means the concentration at half of the fitted maximal effect;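 on activity, negative = inhibition: 0% = DMSO vehicle and full inhibition = artemisinin control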); settings: P. falciparum in erythrocytes, SYBR Green DNA, 72 h; parasite line B
How it was run: (§1)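 Three-day growth assay of blood-stage parasites in erythrocytes (0.3% parasitemia, 2.5% hematocrit) at 37 C, 5% CO2, quantified by SYBR Green DNA staining after overnight detergent lysis.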

[17] = tested on: AS120; test: as above; settings: P. falciparum in erythrocytes, SYBR Green DNA, 72 h; series mostly up to 28.7 µM
How it was run: as §1

[18] = tested on: CP238; test: as above; settings: P. falciparum in erythrocytes, SYBR Green DNA, 72 h; series mostly up to 12.8 µM
How it was run: as §1

[19] = tested on: CP265; test: as above; settings: P. falciparum in erythrocytes, SYBR Green DNA, 72 h; series mostly up to 12.8 µM
How it was run: as §1

[20] = tested on: FAB9; test: as above; settings: P. falciparum in erythrocytes, SYBR Green DNA, 72 h; series mostly up to 12.8 µM
How it was run: as §1

[21] = measured here: cell count channel max response
[22] = measured here: lipid channel max response

3',5'-cyclic-AMP phosphodiesterase 4B (Homo sapiens), sequence (Q07343 whole entry, looked up): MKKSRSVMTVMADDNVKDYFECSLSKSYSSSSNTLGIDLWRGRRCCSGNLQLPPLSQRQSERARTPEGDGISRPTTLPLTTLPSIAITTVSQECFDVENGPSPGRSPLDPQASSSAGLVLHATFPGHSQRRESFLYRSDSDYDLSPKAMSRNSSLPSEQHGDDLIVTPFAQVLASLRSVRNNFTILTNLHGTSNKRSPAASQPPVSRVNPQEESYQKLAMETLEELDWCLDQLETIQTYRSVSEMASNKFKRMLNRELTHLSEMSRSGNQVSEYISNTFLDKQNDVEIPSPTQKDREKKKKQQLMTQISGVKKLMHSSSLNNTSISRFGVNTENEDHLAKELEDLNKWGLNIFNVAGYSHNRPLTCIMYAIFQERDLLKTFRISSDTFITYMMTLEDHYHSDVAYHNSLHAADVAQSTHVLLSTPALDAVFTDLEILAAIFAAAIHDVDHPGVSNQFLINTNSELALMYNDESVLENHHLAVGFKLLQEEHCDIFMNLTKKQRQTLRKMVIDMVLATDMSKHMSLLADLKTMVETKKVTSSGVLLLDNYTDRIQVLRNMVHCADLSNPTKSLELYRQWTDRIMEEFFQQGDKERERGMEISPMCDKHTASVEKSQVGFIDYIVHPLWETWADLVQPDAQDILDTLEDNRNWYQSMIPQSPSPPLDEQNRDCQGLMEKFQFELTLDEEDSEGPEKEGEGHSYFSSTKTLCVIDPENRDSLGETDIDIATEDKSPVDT
Pyruvate kinase PKM (Homo sapiens), sequence (P14618 whole entry, looked up): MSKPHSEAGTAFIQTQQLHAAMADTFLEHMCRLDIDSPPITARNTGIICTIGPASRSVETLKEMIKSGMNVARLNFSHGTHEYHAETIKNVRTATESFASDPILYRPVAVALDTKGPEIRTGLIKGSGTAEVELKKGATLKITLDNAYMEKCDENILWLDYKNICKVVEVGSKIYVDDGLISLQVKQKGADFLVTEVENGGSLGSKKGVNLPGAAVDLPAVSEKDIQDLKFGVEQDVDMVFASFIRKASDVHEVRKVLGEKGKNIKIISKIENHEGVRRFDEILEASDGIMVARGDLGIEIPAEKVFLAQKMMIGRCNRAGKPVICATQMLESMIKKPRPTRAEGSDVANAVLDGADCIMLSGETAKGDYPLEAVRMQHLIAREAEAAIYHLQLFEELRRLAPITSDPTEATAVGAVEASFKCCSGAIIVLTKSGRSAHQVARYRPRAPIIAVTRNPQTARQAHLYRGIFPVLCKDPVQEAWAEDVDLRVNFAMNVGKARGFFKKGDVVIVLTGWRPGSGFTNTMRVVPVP
Pyruvate kinase (Leishmania mexicana), sequence (Q27686 2-499 E452W): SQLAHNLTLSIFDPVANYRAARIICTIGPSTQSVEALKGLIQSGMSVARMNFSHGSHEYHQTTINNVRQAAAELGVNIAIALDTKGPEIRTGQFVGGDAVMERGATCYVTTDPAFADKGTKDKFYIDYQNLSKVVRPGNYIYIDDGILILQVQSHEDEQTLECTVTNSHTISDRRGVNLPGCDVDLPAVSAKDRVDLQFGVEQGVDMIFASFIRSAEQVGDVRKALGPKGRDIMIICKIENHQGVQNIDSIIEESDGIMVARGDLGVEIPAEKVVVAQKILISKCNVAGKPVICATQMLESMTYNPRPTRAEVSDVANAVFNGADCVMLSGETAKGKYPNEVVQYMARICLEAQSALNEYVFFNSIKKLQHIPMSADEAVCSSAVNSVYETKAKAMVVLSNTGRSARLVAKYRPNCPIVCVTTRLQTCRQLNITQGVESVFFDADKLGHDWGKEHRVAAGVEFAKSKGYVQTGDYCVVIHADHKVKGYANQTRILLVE
Cytochrome P450 1A2 (Homo sapiens), sequence (P05177 whole entry, looked up): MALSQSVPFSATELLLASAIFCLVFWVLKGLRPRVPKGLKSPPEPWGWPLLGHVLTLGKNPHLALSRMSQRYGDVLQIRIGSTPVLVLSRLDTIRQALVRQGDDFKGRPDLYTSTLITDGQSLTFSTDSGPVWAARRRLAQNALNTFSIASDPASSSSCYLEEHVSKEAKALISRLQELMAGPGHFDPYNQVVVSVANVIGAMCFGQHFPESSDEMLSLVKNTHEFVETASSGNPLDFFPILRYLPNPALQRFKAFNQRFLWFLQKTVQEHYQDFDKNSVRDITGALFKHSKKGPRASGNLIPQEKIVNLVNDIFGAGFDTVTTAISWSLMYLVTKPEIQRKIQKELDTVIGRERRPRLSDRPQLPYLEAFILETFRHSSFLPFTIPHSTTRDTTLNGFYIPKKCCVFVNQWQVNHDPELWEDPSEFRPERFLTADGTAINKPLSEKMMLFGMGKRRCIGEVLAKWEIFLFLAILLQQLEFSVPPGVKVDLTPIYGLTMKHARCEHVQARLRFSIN
Ubiquitin carboxyl-terminal hydrolase 1 (Homo sapiens), sequence (O94782 whole entry, looked up): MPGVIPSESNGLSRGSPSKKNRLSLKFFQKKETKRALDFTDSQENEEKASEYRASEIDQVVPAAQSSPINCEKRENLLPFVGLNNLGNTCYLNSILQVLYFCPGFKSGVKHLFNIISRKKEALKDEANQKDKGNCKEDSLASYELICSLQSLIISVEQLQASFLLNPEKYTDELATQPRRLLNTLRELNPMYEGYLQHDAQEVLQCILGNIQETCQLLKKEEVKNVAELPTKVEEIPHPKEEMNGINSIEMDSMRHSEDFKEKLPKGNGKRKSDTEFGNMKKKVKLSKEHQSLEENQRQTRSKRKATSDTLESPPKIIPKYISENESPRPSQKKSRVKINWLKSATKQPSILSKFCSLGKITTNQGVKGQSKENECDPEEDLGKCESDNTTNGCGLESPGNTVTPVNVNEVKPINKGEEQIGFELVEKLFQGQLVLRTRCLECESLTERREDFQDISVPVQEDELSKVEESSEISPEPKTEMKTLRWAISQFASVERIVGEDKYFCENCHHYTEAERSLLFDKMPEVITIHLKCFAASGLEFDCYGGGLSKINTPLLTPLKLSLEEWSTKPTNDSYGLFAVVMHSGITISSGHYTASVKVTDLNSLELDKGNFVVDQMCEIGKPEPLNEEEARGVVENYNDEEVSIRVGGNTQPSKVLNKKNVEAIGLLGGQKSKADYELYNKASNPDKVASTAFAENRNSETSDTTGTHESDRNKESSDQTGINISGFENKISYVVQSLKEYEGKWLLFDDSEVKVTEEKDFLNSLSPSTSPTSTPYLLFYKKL
Glucocorticoid receptor (Homo sapiens), sequence (P04150 whole entry, looked up, the tested form may be a part): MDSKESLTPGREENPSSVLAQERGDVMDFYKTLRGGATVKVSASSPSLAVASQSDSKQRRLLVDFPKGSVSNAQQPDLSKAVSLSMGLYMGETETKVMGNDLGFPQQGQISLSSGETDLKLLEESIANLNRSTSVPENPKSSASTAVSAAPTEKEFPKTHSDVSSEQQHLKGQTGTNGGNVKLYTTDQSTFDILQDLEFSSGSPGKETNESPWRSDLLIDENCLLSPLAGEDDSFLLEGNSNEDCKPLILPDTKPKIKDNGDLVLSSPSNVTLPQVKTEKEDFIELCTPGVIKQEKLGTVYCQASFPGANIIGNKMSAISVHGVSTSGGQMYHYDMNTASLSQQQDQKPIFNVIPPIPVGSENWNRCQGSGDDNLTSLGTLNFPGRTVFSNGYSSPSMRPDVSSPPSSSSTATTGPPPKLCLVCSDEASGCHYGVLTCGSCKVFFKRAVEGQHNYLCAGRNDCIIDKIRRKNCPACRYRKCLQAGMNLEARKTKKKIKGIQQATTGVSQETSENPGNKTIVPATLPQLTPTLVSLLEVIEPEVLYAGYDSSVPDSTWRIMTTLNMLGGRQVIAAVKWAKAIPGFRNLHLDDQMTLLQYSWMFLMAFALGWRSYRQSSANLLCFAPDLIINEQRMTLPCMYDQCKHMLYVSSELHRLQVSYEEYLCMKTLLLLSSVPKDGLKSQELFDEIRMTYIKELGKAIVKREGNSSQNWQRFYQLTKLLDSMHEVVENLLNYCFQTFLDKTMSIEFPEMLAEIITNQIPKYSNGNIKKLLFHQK
Guanine nucleotide-binding protein G(i) subunit alpha-1 (Homo sapiens), sequence (P63096 whole entry, looked up): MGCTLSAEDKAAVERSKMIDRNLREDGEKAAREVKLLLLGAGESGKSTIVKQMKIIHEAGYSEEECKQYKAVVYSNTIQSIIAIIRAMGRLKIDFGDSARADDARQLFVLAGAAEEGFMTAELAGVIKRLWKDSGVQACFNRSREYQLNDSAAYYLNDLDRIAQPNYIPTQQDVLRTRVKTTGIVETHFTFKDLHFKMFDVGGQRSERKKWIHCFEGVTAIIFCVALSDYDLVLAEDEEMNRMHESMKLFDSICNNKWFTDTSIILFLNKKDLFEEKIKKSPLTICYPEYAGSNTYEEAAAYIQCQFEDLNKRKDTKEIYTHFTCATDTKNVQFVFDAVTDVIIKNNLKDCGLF
ATP-dependent 6-phosphofructokinase (Trypanosoma brucei brucei), sequence (O15648 whole entry, looked up): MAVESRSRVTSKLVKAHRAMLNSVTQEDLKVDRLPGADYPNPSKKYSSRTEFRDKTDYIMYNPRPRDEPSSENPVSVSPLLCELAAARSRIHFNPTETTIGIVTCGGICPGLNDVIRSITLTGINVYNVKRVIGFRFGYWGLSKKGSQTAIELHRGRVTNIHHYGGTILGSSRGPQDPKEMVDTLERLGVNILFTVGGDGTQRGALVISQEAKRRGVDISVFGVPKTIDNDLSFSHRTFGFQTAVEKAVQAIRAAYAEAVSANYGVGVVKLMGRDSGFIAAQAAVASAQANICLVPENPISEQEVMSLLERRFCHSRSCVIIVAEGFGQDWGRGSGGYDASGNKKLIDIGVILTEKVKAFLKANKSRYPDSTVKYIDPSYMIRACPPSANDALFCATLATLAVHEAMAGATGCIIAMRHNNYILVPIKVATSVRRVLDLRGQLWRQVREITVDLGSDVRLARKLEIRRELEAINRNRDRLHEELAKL

COc1cc(=O)n(C)c2c(OC[C@@H](O)C(C)(C)O)cccc12
-18.8%: max response [12, 22]
-7.54%: max response [12, 21]
inactive: activity change, negative = inhibition ([1]; at 17.2 µM (top of the series)) 11.5% | activity change, negative = inhibition ([1]; at 38 µM (top of the series)) 3.48% | activity change, negative = inhibition ([3]; at 17.2 µM (top of the series)) 1.64% | activity change, negative = inhibition ([3]; at 38 µM (top of the series)) 5.18% | activity, negative = inhibition ([4]; at 17.2 µM (top of the series)) -4.39% | activity, negative = inhibition ([4]; at 38 µM (top of the series)) 1.34% | Potency [5] > 46 µM and > 20.6 µM | Potency [6] > 46 µM and > 20.6 µM | Potency [7] | Potency [8] | Potency [9] | outcome [10] | outcome [11] | activity change, negative = inhibition ([12]; at 25.7 µM (top of the series)) -2.03% | Potency [13]
active: Potency [2] 20 µM and 12.6 µM

CN1C(=O)CC[C@@H]1c1cccnc1
5.39%: max response [12, 21]
inactive: activity change, negative = inhibition ([1]; at 17.2 µM (top of the series)) 10.4% | activity change, negative = inhibition ([1]; at 38 µM (top of the series)) -5.74% | Potency [2] | activity change, negative = inhibition ([3]; at 17.2 µM (top of the series)) 1.15% | activity change, negative = inhibition ([3]; at 38 µM (top of the series)) 1.74% | activity, negative = inhibition ([4]; at 17.2 µM (top of the series)) -1.06% | activity, negative = inhibition ([4]; at 38 µM (top of the series)) 17.2% | Potency [7] | Potency [8] | Potency [9] | outcome [10] | outcome [11] | activity change, negative = inhibition ([12]; at 25.7 µM (top of the series)) 0.0072% | Potency [13]
2.29%: max response [12, 22]

O=c1c(-c2cccs2)nc2cnc(Oc3cccc(Cl)c3)nc2n1C1CC1
-23.3%: max response [12, 22]
inactive: Potency [5] > 9.22 µM | Potency [6] > 46 µM | Potency [7] | activity change, negative = inhibition ([12]; at 57.5 µM (top of the series)) -23.5%
0.533%: max response [12, 21]

CCNc1ncc2nc(-c3ccc(OC)cc3)c(=O)n(Cc3cccc(OC)c3)c2n1
-29.7%: max response [12, 22]
active: Potency [2] 15.8 µM
inactive: Potency [5] > 9.22 µM | Potency [6] > 46 µM | Potency [7] | activity change, negative = inhibition ([12]; at 57.5 µM (top of the series)) -12%
-21.5%: max response [12, 21]

C[C@@H](CCc1ccccc1)NC[C@H](O)c1ccc(O)c(C(N)=O)c1
-13.3%: max response [12, 22]
inactive: activity change, negative = inhibition ([1]; at 17.2 µM (top of the series)) 10.2% | activity change, negative = inhibition ([1]; at 38 µM (top of the series)) 8.69% | Potency [2] | activity change, negative = inhibition ([3]; at 17.2 µM (top of the series)) -19.2% | activity change, negative = inhibition ([3]; at 38 µM (top of the series)) -1.34% | activity, negative = inhibition ([4]; at 17.2 µM (top of the series)) -0.55% | activity, negative = inhibition ([4]; at 38 µM (top of the series)) 4.03% | Potency [5] > 46 µM and > 20.6 µM | Potency [6] > 46 µM and > 20.6 µM | Potency [7] | Potency [8] | Potency [9] | outcome [10] | outcome [11] | activity change, negative = inhibition ([12]; at 25.7 µM (top of the series)) -1.75% | outcome [14] | Potency [13] | outcome [15] | Potency [17] | Potency [18] | Potency [19] | Potency [20]
active: Potency [16] 10 µM
-10.3%: max response [12, 21]
